From PubChem BioAssay
Most compounds without a hit are left out; they make up all but 2.4% or so of the library.
CHT inh: human CHT choline transport inhibition; Q9GZV3; CHT-expressing cells, membrane potential dye, choline response; hits give low values; B-score at 10 µM; hit rate 0.86% among 310,000; AID 488975;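 active = B-score over 3 SD under the library average, and starting fluorescence ratio not unusually high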;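 also: choline stimulus applied at its EC90 after an EC20 pre-addition; B-score computed on integrated fluorescence ratio after choline addition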
CHT allo act: allosteric activators of human choline transporter CHT. AID 488977. CHT-expressing cells, membrane potential dye, choline EC20; hits give high values; LV-AA mutant CHT in HEK293 cells. Q9GZV3. hit rate 0.49% among 310,000. B-score at 10 µM;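 active = initial fluorescence not abnormally high and integrated response B-score, plate-corrected, over 3 SD above library mean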
ANO1 activ: mouse TMEM16A channel activation, primary screen; B-score at 10 µM; Q8BHY3; AID 623877; HEK293 TMEM16A/YFP-H148Q/I152L, iodide quench fluorescence; hits give low values; hit rate 0.3% among 340,000;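 active = fluorescence-ratio B-score plate-corrected deviation score at least 3 library SD below zero, with starting fluorescence score within 5 deviations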;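 also: channel opened by trigger with iodide after compound preincubation; score built on the fluorescence ratio of max minus min over baseline; more negative score means more quench and so TMEM16A activation or potentiation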
Target sequence (Q8BHY3 whole entry, looked up): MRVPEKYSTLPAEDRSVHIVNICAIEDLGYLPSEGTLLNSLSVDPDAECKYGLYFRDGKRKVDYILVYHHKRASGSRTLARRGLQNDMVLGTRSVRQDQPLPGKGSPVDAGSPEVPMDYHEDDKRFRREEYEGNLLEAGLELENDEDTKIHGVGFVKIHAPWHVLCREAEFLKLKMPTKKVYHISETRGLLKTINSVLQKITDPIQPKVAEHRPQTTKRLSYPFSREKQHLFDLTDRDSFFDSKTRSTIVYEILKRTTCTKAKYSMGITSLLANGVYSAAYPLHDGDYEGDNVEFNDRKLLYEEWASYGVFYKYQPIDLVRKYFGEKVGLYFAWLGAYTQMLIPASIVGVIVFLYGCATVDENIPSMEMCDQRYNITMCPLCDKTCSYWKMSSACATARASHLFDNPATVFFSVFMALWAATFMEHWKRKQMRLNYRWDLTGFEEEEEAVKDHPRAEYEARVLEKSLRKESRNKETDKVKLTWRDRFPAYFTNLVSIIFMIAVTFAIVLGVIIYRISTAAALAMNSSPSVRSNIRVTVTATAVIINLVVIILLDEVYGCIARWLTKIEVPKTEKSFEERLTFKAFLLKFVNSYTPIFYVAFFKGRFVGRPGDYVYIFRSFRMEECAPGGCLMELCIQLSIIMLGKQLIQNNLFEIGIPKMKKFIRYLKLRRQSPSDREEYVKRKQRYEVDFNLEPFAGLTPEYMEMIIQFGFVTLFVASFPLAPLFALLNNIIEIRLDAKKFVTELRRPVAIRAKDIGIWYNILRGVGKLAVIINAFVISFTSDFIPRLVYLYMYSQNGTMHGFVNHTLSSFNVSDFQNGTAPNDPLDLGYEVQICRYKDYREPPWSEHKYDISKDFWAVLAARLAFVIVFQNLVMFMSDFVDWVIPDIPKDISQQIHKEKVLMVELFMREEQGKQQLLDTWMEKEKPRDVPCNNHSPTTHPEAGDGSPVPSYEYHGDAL
ANO1 block: blocks the mouse calcium-activated chloride channel TMEM16A; hit rate 1.2% among 310,000; AID 588511; Q8BHY3; HEK293 TMEM16A/YFP iodide influx fluorescence, ionomycin; normalized B-score (activity score, 25-100; higher = stronger inhibition) at 10 µM;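 active = ratio plate-corrected score three or more library SD toward inhibition, starting fluorescence score within five deviations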;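 also: score derived from kinetic fluorescence span divided by baseline fluorescence per well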
CHT activ conf: human CHT activation, confirmatory screen; CHT-expressing cells, membrane potential dye fluorescence (FDSS); % of choline EC20–EC90 response window; HEK293 expressing CHT LV-AA mutant; choline added at its EC20; activation, % at 10 µM; shares compounds with CHT allo act; hit rate 91% among 2,500;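 active = primary screen active, with duplicate mean activation above negative control mean plus 3 SD, cut at about 11% in these data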
HEK293 MP dye: CHT activator counter-screen hit in parental HEK293 cells; shares compounds with CHT allo act; membrane potential dye fluorescence (FDSS); measured after EC20 choline addition; ratio readout change at 10 µM, hits read low; hit rate 62% among 2,500;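 active = duplicate-averaged ratio beyond 3 SD from buffer wells, up or down, though filed actives are nearly all decreases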
Numbers stand for hits.

Results for O=[N+]([O-])c1cccc(-c2nc(-c3ccncc3)no2)c1 ?
CHT inh: inactive; CHT allo act: 7.1; ANO1 activ: inactive; ANO1 block: inactive; CHT activ conf: 44; HEK293 MP dye: -43

How did CCN(CC)C(=O)CSc1nc(C)cc(C)n1 do in these assays?
CHT inh: inactive; CHT allo act: inactive; ANO1 activ: inactive; ANO1 block: inactive

What do the screens show for `COCc1cc(=O)n2[nH]cc(-c3ccccc3)c2n1`?
CHT inh: inactive; CHT allo act: inactive; ANO1 activ: inactive; ANO1 block: inactive

How did COc1ccc(N(C)C(=O)Cn2c(=O)oc3ccccc32)c(OC)c1 do in these assays?
CHT inh: inactive; CHT allo act: inactive; ANO1 activ: inactive; ANO1 block: inactive

What do the screens show for `Cc1cc(C)c[n+](CC(=O)c2cc3ccccc3oc2=O)c1`?
CHT inh: inactive; CHT allo act: inactive; ANO1 activ: inactive; ANO1 block: inactive

What do the screens show for `O=C(CCc1ccccc1)NC1CCCc2ccccc21` (configuration not stated)?
CHT inh: inactive; CHT allo act: inactive; ANO1 activ: inactive; ANO1 block: inactive

What do the screens show for `Brc1cnc(N2CCCC2)nc1N1CCOCC1`?
CHT inh: inactive; CHT allo act: inactive; ANO1 activ: inactive; ANO1 block: inactive; CHT activ conf: 16; HEK293 MP dye: -20

Results for CN(C(=O)COC(=O)c1cc(S(=O)(=O)N2CCOCC2)ccc1Cl)C1CCS(=O)(=O)C1 (configuration not stated) ?
CHT inh: inactive; CHT allo act: inactive; ANO1 activ: inactive; ANO1 block: inactive

What do the screens show for `CCCCCC[N+](C)(C)CC/C=C1/c2ccccc2Sc2ccc(Cl)cc21`?
CHT inh: inactive; CHT allo act: inactive; ANO1 activ: inactive; ANO1 block: inactive; CHT activ conf: 44.0; HEK293 MP dye: -27.1

How did O=C(CN1C(=O)NC2(CCCCCC2)C1=O)Nc1ccc(Cl)cc1Cl do in these assays?
ANO1 activ: inactive

Results for Cc1nc(N2CCN(c3ccccc3F)CC2)[nH]c(=O)c1C ?
CHT inh: inactive; CHT allo act: inactive; ANO1 activ: inactive; ANO1 block: inactive

Results for CN1CCN(c2ccc([N+](=O)[O-])cc2NC(=O)c2ccccc2)CC1 ?
CHT inh: inactive; CHT allo act: 8.5; ANO1 activ: inactive; ANO1 block: inactive; CHT activ conf: 62; HEK293 MP dye: -88

What do the screens show for `Cc1cccc(OCc2nnc(N)s2)c1`?
CHT inh: inactive; CHT allo act: inactive; ANO1 activ: inactive; ANO1 block: inactive

How did CCCCn1c(N)c(N(CC(C)C)C(=O)CSCC(=O)Nc2ccc(OC)cc2)c(=O)[nH]c1=O do in these assays?
CHT inh: inactive; CHT allo act: inactive; ANO1 activ: inactive; ANO1 block: inactive; CHT activ conf: inactive; HEK293 MP dye: inactive

What do the screens show for `Cc1ccccc1OCc1nnc(SCC(=O)NCc2ccccc2)n1C`?
CHT inh: inactive; CHT allo act: inactive; ANO1 activ: inactive; ANO1 block: inactive

How did CN1CCN(c2ccc(S(=O)(=O)N3CCCCC3)cc2NC(=O)c2ccc(C#N)cc2)CC1 do in these assays?
CHT inh: inactive; CHT allo act: inactive; ANO1 activ: inactive; ANO1 block: inactive; CHT activ conf: inactive; HEK293 MP dye: inactive

What do the screens show for `Nc1ccc(C(=O)OCc2ccncc2)cc1[N+](=O)[O-]`?
CHT inh: inactive; CHT allo act: inactive; ANO1 activ: inactive; ANO1 block: inactive; CHT activ conf: 35; HEK293 MP dye: -31

What do the screens show for `CCc1cc(=O)oc2cc(C)cc(OC(C)C(=O)NC3CCN(Cc4ccccc4)CC3)c12` (configuration not stated)?
CHT inh: inactive; CHT allo act: inactive; ANO1 activ: inactive; ANO1 block: inactive; CHT activ conf: 54; HEK293 MP dye: -45

How did COc1ccc(C)cc1NC(=O)CN(c1ccccc1)S(C)(=O)=O do in these assays?
CHT inh: inactive; CHT allo act: inactive; ANO1 activ: inactive; ANO1 block: inactive

What do the screens show for `COc1ccccc1NS(=O)(=O)c1cc(NC(=O)c2sc3cc(Cl)ccc3c2Cl)ccc1C`?
CHT inh: inactive; CHT allo act: inactive; ANO1 activ: inactive; ANO1 block: inactive

What do the screens show for `Cc1cccc(NC(=S)NCCN2CCOCC2)c1`?
CHT inh: inactive; CHT allo act: inactive; ANO1 activ: inactive; ANO1 block: inactive

How did Cn1nnc2cc(C(=O)Nc3cccnc3)ccc21 do in these assays?
CHT inh: inactive; CHT allo act: 6.69; ANO1 activ: inactive; ANO1 block: inactive; CHT activ conf: 51.7; HEK293 MP dye: -34

What do the screens show for `CCCCN(C)C(=O)Cc1c(OC)ccc2cc(Br)ccc12`?
CHT inh: inactive; CHT allo act: 6.7; ANO1 activ: inactive; ANO1 block: inactive; CHT activ conf: inactive; HEK293 MP dye: inactive

What do the screens show for `CCc1cccc(C)c1NC(=O)c1ccc2c(c1)CCN2S(C)(=O)=O`?
CHT inh: inactive; CHT allo act: inactive; ANO1 activ: inactive; ANO1 block: inactive

What do the screens show for `O=C(NCC(=O)N(Cc1cccs1)C(C(=O)NC1CCCCC1)c1ccco1)c1ccco1` (configuration not stated)?
CHT inh: inactive; CHT allo act: inactive; ANO1 activ: inactive; ANO1 block: inactive

What do the screens show for `CC(=O)Nc1ccc(NC(=O)c2ccccc2N(C)S(=O)(=O)c2ccccc2)cc1`?
CHT inh: inactive; CHT allo act: inactive; ANO1 activ: inactive; ANO1 block: inactive

What do the screens show for `C[n+]1cccc2ccc3c(c21)OC(N)=C(C#N)C3c1ccccc1` (configuration not stated)?
CHT inh: inactive; CHT allo act: 10; ANO1 activ: inactive; ANO1 block: inactive; CHT activ conf: 72; HEK293 MP dye: -80

Results for CCOC(=O)c1cn(CC)c2ccc(Br)cc2c1=O ?
CHT inh: inactive; CHT allo act: inactive; ANO1 activ: inactive; ANO1 block: inactive; CHT activ conf: 44; HEK293 MP dye: -36

What do the screens show for `Clc1ccc(CSc2nncn2-c2ccc3c(c2)OCCO3)cc1`?
CHT inh: inactive; CHT allo act: 13.1; ANO1 activ: inactive; ANO1 block: inactive; CHT activ conf: inactive; HEK293 MP dye: inactive

Results for CC(=O)Nc1ccc(S(=O)(=O)N(C)CC(=O)NNC(=O)c2cccs2)cc1 ?
ANO1 activ: inactive

How did CCOc1nc(N=C(N)N)nc2c(C)cccc12 do in these assays?
CHT inh: inactive; CHT allo act: 6.61; ANO1 activ: inactive; ANO1 block: inactive; CHT activ conf: 53.9; HEK293 MP dye: -60.2

Results for Cc1cc(C[n+]2cc(Cl)ccc2N)c2ncccc2c1 ?
CHT inh: inactive; CHT allo act: 15.8; ANO1 activ: inactive; ANO1 block: inactive; CHT activ conf: 45.6; HEK293 MP dye: -39

What do the screens show for `Cc1cc(C)cc(OCC(=O)Nc2ccc(-n3cnnn3)cc2)c1`?
ANO1 activ: inactive
